# From PubChem BioAssay (NCI)
# The panel holds about 83,000 compounds, 20% with a hit somewhere; the sample as a whole holds those more often.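 Negative percent growth values reflect cell death: -40 means 40% of the cells present at the start died, and -100 means all died.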 Unmarked numbers belong to inactive results. The source made the active and inactive calls. How the source made its calls: active means growth percent below 10; inactive means the rest.
# Tests used:
# Assay in all cases: NCI-60 one-dose screen, 48 h (100 = growth as untreated, 0 = no growth, -100 = all killed)
# Conditions in all cases: 10 µM unless noted
# SR leukemia = test system: SR leukemia
# RPMI-8226 leukemia = test system: RPMI-8226 leukemia
# OVCAR-8 ovarian = test system: OVCAR-8 ovarian
# OVCAR-5 ovarian = test system: OVCAR-5 ovarian
# OVCAR-4 ovarian = test system: OVCAR-4 ovarian
# SK-OV-3 ovarian = test system: SK-OV-3 ovarian
# IGROV1 ovarian = test system: IGROV1 ovarian
# HS 578T breast = test system: HS 578T breast
# NCI/ADR-RES ovarian = test system: NCI/ADR-RES ovarian
# T-47D breast = test system: T-47D breast
# BT-549 breast = test system: BT-549 breast
# MDA-MB-435 melanoma = test system: MDA-MB-435 melanoma
# SW-620 colon = test system: SW-620 colon
# MCF7 breast = test system: MCF7 breast
# HCT-116 colon = test system: HCT-116 colon
# HCC-2998 colon = test system: HCC-2998 colon
# KM12 colon = test system: KM12 colon
Compound,growth (SR leukemia),growth (RPMI-8226 leukemia),growth (OVCAR-8 ovarian),growth (OVCAR-5 ovarian),growth (OVCAR-4 ovarian),growth (SK-OV-3 ovarian),growth (IGROV1 ovarian),growth (HS 578T breast),growth (NCI/ADR-RES ovarian),growth (T-47D breast),growth (BT-549 breast),growth (MDA-MB-435 melanoma),growth (SW-620 colon),growth (MCF7 breast),growth (HCT-116 colon),growth (HCC-2998 colon),growth (KM12 colon)
O=C1C(SCc2ccccc2)=C(Cl)CN1c1ccccc1,18.5%,83.9%,101%,97.5%,103%,126%,103%,104%,102%,88%,108%,96.8%,102%,40.6%,88.5%,103%,98.3%
Fc1cc(F)cc(NNC(=S)c2ccccc2)c1,23.2%,15.6%,41%,91.8%,49.1%,28.1%,57.2%,61.3%,55.2%,-2.7% (active),17.8%,64%,58%,37.5%,20.9%,87%,49.1%
COc1cc(/C=N\NC(=O)c2ccc3nc(-c4ccc(Br)cc4)[nH]c3c2)cc(OC)c1OC,37.9%,10.7%,45.6%,119%,74.1%,68.3%,57.9%,38%,95.9%,9.41% (active),38%,52.5%,79.1%,6.5% (active),18%,73.1%,47.1%
NS(=O)(=O)c1ccc(Nc2nc(Nc3ccccc3)nc(N3N=C(c4ccc(Cl)cc4)CC3c3ccc(Cl)cc3)n2)cc1 (stereo unspecified),5.52% (active),37.1%,68.4%,43.2%,49.5%,64.9%,34.3%,78.8%,62.4%,51.3%,73.2%,39.1%,54.4%,12.8%,14.1%,13.1%,5.08% (active)
C#Cc1nc(/C=C/C(=O)NO)cs1,-42.9% (active),-6.82% (active),21%,42.3%,-24.9% (active),95.6%,-71.5% (active),56%,-6.26% (active),67.9%,101%,61.1%,45.8%,62.6%,23.8%,111%,56.3%
CN1CCN(Cc2ccc(NC(=O)c3cncc(C#Cc4cnc5ccc(OCCCS(C)(=O)=O)nn45)c3)cc2C(F)(F)F)CC1,3.03% (active),-3.99% (active),-20.5% (active),3.1% (active),-29.7% (active),-10.9% (active),-13.9% (active),-24.1% (active),75%,16.2%,-21.5% (active),-22.7% (active),1.18% (active),-12.8% (active),1.88% (active),-22% (active),-3.51% (active)
COc1ccc(-c2nc(C#N)c(N3CCC(S(=O)(=O)N4CCOCC4)CC3)o2)cc1,83.8%,101%,106%,97.1%,97.8%,107%,93%,102%,97.2%,96.9%,108%,99.3%,95.7%,90.7%,110%,107%,97.1%
O=C(/C=C/c1csc(Br)n1)NO,13.8%,9.04% (active),22.3%,10.7%,65.1%,38.2%,16.7%,44.3%,1.04% (active),8.14% (active),80.7%,5.36% (active),10.2%,24.6%,5.92% (active),29.2%,34.9%
COc1ccc2c(c1)C=CC1(O2)Oc2ccc(OC)cc2C=C1C (stereo unspecified),11.3%,19%,17.5%,29.7%,74.6%,57.2%,24.5%,22.3%,9.17% (active),45%,26.5%,-35.3% (active),29.8%,12.1%,12.4%,24.1%,27.9%
CNC(=O)Nc1ccc(Nc2cc(-c3ccc(-n4cccn4)cc3)[nH]n2)c(C)c1,89%,93.3%,102%,111%,102%,107%,108%,116%,99.8%,104%,111%,105%,126%,81.2%,107%,123%,101%
Brc1cc(-c2cc(-c3ccc4c(c3)OCCO4)[nH]n2)cs1,14.2%,29.9%,51.8%,75.8%,83.5%,62.5%,50.8%,61.1%,17.4%,38.5%,66%,-26.8% (active),36.7%,14.7%,41.5%,62.1%,27.7%
O=C(/C=C/C=C/c1csc(Br)n1)NO,60%,60.7%,85.7%,98.2%,103%,113%,106%,98.5%,74.6%,103%,98.4%,92.6%,103%,84.2%,95.8%,107%,93.4%
CN1CCN(c2ccc(C(=O)/C=C/c3cc(F)cc(C(F)(F)F)c3)cc2)CC1,17.5%,11.2%,65.2%,115%,71.8%,109%,77.9%,100%,59%,51.9%,71.2%,24%,20%,8.55% (active),22.8%,86.6%,35.5%
COC(=O)CNC(=O)c1cccc(-c2cc(=O)c3c(OC)c(OC)c(OC)cc3o2)c1,85%,94.8%,98%,98.1%,102%,118%,99.1%,99.7%,99.5%,107%,102%,107%,100%,89.2%,101%,100%,103%
CCN(CC)c1ccc(/C=N/NC(=O)c2ccc(S(N)(=O)=O)cc2)c(O)c1,10.5%,38.3%,13.1%,50%,32.6%,32.2%,17.6%,54.3%,18%,30.4%,26.5%,31.1%,35%,6.43% (active),24.2%,37.3%,24.2%
COc1cccc2c1C=CC1(O2)Oc2cccc(OC)c2C=C1C (stereo unspecified),12.8%,18.9%,23.5%,29.6%,85.3%,65.5%,27.9%,20.8%,4.87% (active),45.7%,25.1%,-10.1% (active),30%,13.1%,14%,15.8%,20.5%
CC[C@]12C=CCN3CC[C@@]4(c5ccc(OC)cc5N(C)[C@H]4[C@@](O)(C(=O)OC)[C@@H]1OC(=O)CCN1CCc4ccccc4C1)[C@@H]32,82.2%,78.4%,94.9%,96.3%,91.2%,103%,81.5%,92%,80.5%,84%,93.2%,95.6%,95.6%,82.5%,90.9%,69.5%,103%
CC(C)[C@H]1c2[nH]c3ccccc3c2C[C@H]2C(=O)N(CCCCCCC(=O)NO)CC(=O)N12,33.6%,58.6%,60.8%,81.5%,99.9%,95%,92.9%,74.2%,95.3%,62.4%,101%,74.9%,82.3%,59.5%,59.2%,102%,88.8%
